This excerpt belongs to a sample that is enriched for hits.
CapD inh – blocks the Bacillus anthracis CapD enzyme; purified CapD enzyme, fluorescence intensity read-out; stronger effect = lower value; z-score (no concentration beside the values); hit rate 0.23% among 140,000; in the data active = z-score mostly below about -2.9, no sharp cut-off; inactive = mostly above about -1.9
Hits are given with their value; i = inactive.

SMILES	CapD inh
CSCCNC(=O)NCCNc1ccc([N+](=O)[O-])cn1	i
O=C(O)C1Nc2c(I)cccc2C2C=CCC12 (stereo unspecified)	-8.1
Cc1ccccc1C(=O)Nc1c(C(=O)N2CCOCC2)oc2ccccc12	i
COC(=O)CSc1nnc2n(-c3ccc(OC)cc3)c(=O)c3c4c(sc3n12)CCCCC4	i
O=c1[nH]c(O)c(/C=N/Nc2ccccc2)c(=O)[nH]1	i
O=C(OCC(=O)c1cccc2ccccc12)c1cccs1	i
COc1cccc(C(=O)NN)c1	i
O=C1/C(=C/c2ccccc2)CCCc2ccccc21	i
CCOC(=O)c1cc(S(=O)(=O)NCCc2ccccc2)cn1C	i
O=[N+]([O-])c1ccc(SCCO)c2nonc12	-4
CCS(=O)(=O)C1=NSC2=NC(=O)/C(=C\c3ccco3)C(=N)N21	i
Cc1ccc(-c2nn[nH]n2)cc1	i
COC(=O)c1cc(OC)c(OC)c(OC)c1NS(=O)(=O)c1cc(OC)ccc1OC	i
CCC(=O)Nc1ncnc2sc3c(c12)CCCC3	i
O=C(Nc1ccc(Cl)c(Cl)c1)c1csc(Cc2ccccc2)n1	i
O=C(Nc1ccc2[nH]c3c(c2c1)CCCC3)c1ccco1	i
COc1ccc(-c2n[nH]c(C)c2Oc2ccccc2)c(O)c1	i
Cc1c(C(=O)/C=C/N(C)C)nnn1-c1ccc(Cl)c(Cl)c1	i
O=C(O)CN1C(=O)/C(=C\c2cccc([N+](=O)[O-])c2O)SC1=S	i
CC(=O)N1c2ccccc2N=C(c2ccc(Cl)cc2)CC1c1ccc(F)cc1 (stereo unspecified)	i
COc1ccc(C2C(C(N)=O)C(=O)NC(O)(c3ccccc3)C2C#N)cc1 (stereo unspecified)	i
CCCC/C(O)=C1/C(=O)CC(C)(C)CC1=Nc1ccccc1OC	i
CCOc1cc(/C=C2/SC(=S)N(CC(=O)O)C2=O)ccc1OCc1ccccc1	i
Cc1ccc2c(c1)c1c3n2CCN(CC(O)COc2ccccc2C)C3CCC1 (stereo unspecified)	i
CN(CC(=O)O)S(=O)(=O)c1ccc(Oc2ccccc2)cc1	i
SMILES	CapD inh
CN(C)c1ccc(-c2[nH]c(=S)[nH]c(=O)c2C#N)cc1	i
CN(C)c1cc(C(=O)Nc2ccccc2)nc(N(C)C)n1	i
Cc1cccc(Cl)c1NC(=S)NC(Cc1ccccc1)c1ccccc1 (stereo unspecified)	i
O=C1Nc2ccc(Br)cc2/C1=N/N1C(=O)C(O)=CC1(O)c1ccccc1 (stereo unspecified)	-4.1
CN1C(=O)/C(=C/c2cccn2C(C)(C)C)C(=O)NC1=S	-4.5
O=C(Nc1ccccc1)Nc1nc(-c2ccco2)cn1/N=C/c1ccccc1	i
CC(=O)NCCc1nc2ccccc2n1Cc1ccc(C(C)C)cc1	i
CCC(=O)NC(C)Cc1c[nH]c2ccccc12 (stereo unspecified)	i
COc1cc(OC)cc(C2SC(N)=C(C#N)C(N)=C2C#N)c1 (stereo unspecified)	i
COc1ccc(N2C(=O)CCC2(C(N)=O)c2ccccc2)cc1 (stereo unspecified)	i
COc1ccc(N(C(C)=O)S(=O)(=O)c2ccc(C)cc2)cc1	i
O=C(CCSc1ccccc1)NCc1cccnc1	i
CC1(C)CC(=O)C2=C(C1)NC1=C(C(=O)CC(C)(C)C1)C2c1ccc(Cl)cc1Cl	i
O=C1/C(=C\c2ccc(Br)o2)CC/C1=C/c1ccc(Br)o1	i
COc1ccc(-c2[nH]ncc2CN2CCC(O)(c3ccc(Cl)cc3)CC2)cc1	i
CCOC(=O)C1=CC2(SC=C(C(=O)OCC)S2)C2=C(S1)C(C)(C)N(C(=O)Cc1ccccc1)c1ccc(C)cc12 (stereo unspecified)	i
CC(=O)Nc1ccsc1C(=O)O	i
COC(=O)c1sc2ccccc2c1-n1cccc1C(=O)C(=O)NC1CC1	i
Oc1c(C(c2ccccn2)N2CCCCC2)ccc2cccnc12 (stereo unspecified)	i
Cc1noc(/C=C/N2CCOCC2)c1S(=O)(=O)N(C)CC(=O)NC1CCCCC1	-5.5
CC(=S)/C=C1\Sc2ccccc2N1C	-5.3
S=c1nc(NC2CC2)c2ccccc2[nH]1	i
COc1ccc(OC)c(-c2nc(NC(C)=O)c3c(=O)oc4ccccc4c3n2)c1	i
O=c1c(=NO)c(=O)c2ccccc12	-5.4
CC1CCN(c2cc(N(C)CCO)c([N+](=O)[O-])c3nonc23)CC1	i
SMILES	CapD inh
CN1/C(=C\C=C2C(=O)c3ccccc3C2=O)Sc2ccccc21	i
Cc1cccc(/C=C2\Sc3ccc(C(=O)NC(C)C)cc3N(C)C2=O)c1	i
O=C(CCSc1ccc(Cl)cc1)NCc1ccncc1	i
Cc1ccc(N2C(=O)NC(=O)/C(=C\c3cc(C)n(-c4cc(C(=O)O)cc(C(=O)O)c4)c3C)C2=O)cc1	i
CC[n+]1c(/C=C2/C=C(C)CC(C)C2)sc2ccccc21 (stereo unspecified)	i
Cc1ccsc1-c1nc(CSCC(=O)N2CCN(c3ccccc3)CC2)c(C)o1	i
CSc1ccc(CNC(=O)c2cccs2)s1	i
CC(C)c1ccccc1NC(=O)C1CCCCC1	i
CCOC(=O)C1=C(N)n2c(s/c(=C/c3ccco3)c2=O)=C(C(=O)OCC)C1c1ccco1 (stereo unspecified)	-4.2
CCCC(=O)N1c2ccccc2C(N(C(C)=O)c2ccccc2)CC1C (stereo unspecified)	i
C=CCc1ccc(O)c(OC)c1	-10
Cc1cc(C(F)(F)F)nc2ccccc12	i
COC(=O)c1cccc(-c2ccc(/C=C3\SC(=N)N(c4nccs4)C3=O)o2)c1	i
Cc1cccc(N2C(=O)CC(Sc3ncccc3C(=O)O)C2=O)c1C (stereo unspecified)	i
N#Cc1c(NC(=O)c2cccnc2Cl)sc2c1CCCCC2	i
COc1ccc(N2C(=O)C(O)=CC2(OC)c2ccccc2)cc1 (stereo unspecified)	-4.5
CC(=O)NC1CCCc2c1[nH]c1ccc(C)cc21 (stereo unspecified)	i
CC(C)n1cc(-c2ccncc2)cn1	i
Nc1cc(CCCC(=O)O)sc1CCCC(=O)O	-10
CCOC(=O)C1=C(C)NC(=O)CC1c1ccncc1 (stereo unspecified)	i
O=C1NCC(O)=C1/C=N/Nc1ccccc1	-4.4
O=C1/C(=C/c2ccc(-c3cc(Cl)ccc3Cl)o2)C=C(c2ccccc2)N1c1ccccc1Cl	i
C=CCN1C(=O)NC(=O)/C(=C/c2ccco2)C1=O	i
O=C(NCCNc1ccc([N+](=O)[O-])cn1)NNC(=O)c1ccc([N+](=O)[O-])o1	-5.1
Cc1ccc(CSc2ncnc3sc4c(c23)CCC4)cc1	i
SMILES	CapD inh
O=C(Cc1ccccc1)c1cc(O)c(O)cc1O	-7.6
COc1cccc(C(=O)c2sc(NC(C)C)nc2N)c1	-4.3
Nc1ccc(S(=O)(=O)Nc2ncccn2)cc1	i
O=C(O)CCN1C(=O)/C(=C\c2ccccc2)SC1=S	i
O=C1CCCC(O)=C1C(C1=C(O)CCCC1=O)c1ccccc1	i
CC1(C)CN(c2ccc(N3CC(C)(C)C3=O)cc2)C1=O	i
CCOC(=O)c1[nH]c(=O)[nH]c1CN(Cc1ccco1)Cc1[nH]c(=O)[nH]c1C(=O)OCC	i
CCCN1C/C(=C/c2ccsc2)C(=O)/C(=C/c2ccsc2)C1	-4.7
CN(CCO)c1cc(N2CCCCCC2)c2nonc2c1[N+](=O)[O-]	i
Nc1ccc(-c2nnc(-c3ccco3)o2)cc1	i
CC(C)N1C(=O)S/C(=C\c2ccc(-c3cccc(C(F)(F)F)c3)o2)C1=O	i
COc1ccc(/C=C/C(=O)C2(O)CCCCC2)cc1OC	-4.5
